Data as given in PubChem BioAssay.
Calls of active or inactive are those of the source.

test: JC-1 mitochondrial signal, unstimulated adipocytes – cell-based, JC-1 fluorescence, 3T3-L1 adipocytes, 24 h, 100 nL compound, profiling panel (AID 1168); details: JC-1 mitochondrial fluorescence, higher = more signal, called active from +8 up or from −8 down; also: test concentration not given here

z-score, inactive:
CC1CC/C=C\[C@H]2OC34C=CCN(C(C)C)C(=O)[C@H]3N(CCCCCCO)C(=O)[C@@H]4C2C(=O)O1 (stereo not given in full) -0.0814, CC1CC/C=C\[C@H]2OC34C=CCN(c5ccc(Cl)cc5)C(=O)[C@H]3N(CCCCCO)C(=O)[C@]4(C)C2C(=O)O1 (stereo not given in full) -0.0396, COCCCNC(=O)[C@@]1(Sc2ccc(C)cc2)CC(=O)N(C2CCCCC2)[C@@H]1c1ccc(CO)cc1 1.07, [N-]=[N+]=Nc1ccccc1[C@H]1OC(c2ccc(OCCCO)cc2)=N[C@@]1(Cc1ccccc1)C(=O)N1CCCCC1 1.44, CC(C)OC(=O)C=C1C[C@@H](c2ccc(C(F)(F)F)cc2)O[C@@H](c2ccc(C(F)(F)F)cc2)O1 0.958, [N-]=[N+]=Nc1ccccc1[C@@H]1OC(c2ccc(OCCCO)cc2)=N[C@]1(Cc1ccccc1)C(=O)NCC(O)CO (stereo not given in full) 0.778, [N-]=[N+]=Nc1ccccc1C[C@]1(C(N)=O)N=C(c2ccc(OCCCO)cc2)O[C@H]1c1ccccc1N=[N+]=[N-] -0.981, C[C@@H]1NC(=O)[C@@]23C(=O)N[C@@H](Cc4ccccc4)C2[C@H](C)[C@@]2(C)O[C@H]2C3/C=C/C/C=C\CNC(=O)[C@@H]2CCCN2C1=O (stereo not given in full) 1.19, COCCCNC(=O)[C@]1(CCS(=O)(=O)c2ccccc2)N=C(c2ccc(OCCCO)cc2)O[C@@H]1c1ccccc1N=[N+]=[N-] -0.594, O=C1OCCC/C=C\[C@H]2OC34C=CCN(CCN5CCOCC5)C(=O)[C@H]3N(CCCCCCO)C(=O)[C@@H]4C12 (stereo not given in full) 0.587
